Rows were chosen to be rich in hits. Some 5.6% of all compounds tested hit in one or more screens of this group.
M18AAP inhibitor – PfM18AAP inhibitors, malaria aminopeptidase, primary screen, biochemical, QFRET, recombinant enzyme; inhibition, % at 7.35 µM; H-Glu-NHMec fluorogenic cleavage; AID 1822, 2009; actives 1.2% (n = 290,000); M18 aspartyl aminopeptidase (Plasmodium falciparum 3D7);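 active = inhibition above the campaign mean inhibition over all tested compounds plus 3 SD, cut at about 28% in these data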;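 note: 0% = plate median of test compound wells and 100% = 2 mM ZnCl2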
ALR H2O2 inh – inhibitors of human ALR sulfhydryl oxidase, primary screen, biochemical, H2O2 detection, HRP-luminol luminescence, single point | FAD-linked sulfhydryl oxidase ALR (Homo sapiens), P55789 | purified ALR, DTT oxidation | inhibition, % (no concentration beside the values) | actives 3.8% (n = 290,000) | AID 485317, 2010;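 active = mean replicate inhibition above about 79%, with every replicate also reaching it, limit read from the data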
Target sequence (P55789 whole entry, looked up): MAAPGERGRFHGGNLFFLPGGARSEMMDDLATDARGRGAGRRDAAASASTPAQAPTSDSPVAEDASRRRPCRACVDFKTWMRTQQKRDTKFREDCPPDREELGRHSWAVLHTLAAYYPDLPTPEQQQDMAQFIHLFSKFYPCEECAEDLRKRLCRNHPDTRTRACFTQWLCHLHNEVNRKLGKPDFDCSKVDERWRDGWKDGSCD
PfGluPho inh – PfG6PD enzyme inhibitors, primary screen, biochemical, fluorescence intensity, uHTS. glucose-6-phosphate dehydrogenase-6-phosphogluconolactonase (Plasmodium falciparum 3D7). PfGluPho enzyme, NADPH resazurin-diaphorase fluorescence. inhibition, % at 20 µM. actives 0.78% (n = 350,000). AID 504690, 2011;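 active = inhibition reaching at least a set limit at 20 µM in the primary screen, cut at about 59% in these data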;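 note: 0% = DMSO wells with substrate and 100% = DMSO wells lacking glucose-6-phosphate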
PHOSPHO1 inh – PubChem AID 1565. recombinant PHOSPHO1, absorbance phosphatase assay. inhibition, % at 13.3 µM. actives 1.1% (n = 290,000); in the data active = inhibition above about 60%
Target sequence (Q8TCT1 whole entry, looked up): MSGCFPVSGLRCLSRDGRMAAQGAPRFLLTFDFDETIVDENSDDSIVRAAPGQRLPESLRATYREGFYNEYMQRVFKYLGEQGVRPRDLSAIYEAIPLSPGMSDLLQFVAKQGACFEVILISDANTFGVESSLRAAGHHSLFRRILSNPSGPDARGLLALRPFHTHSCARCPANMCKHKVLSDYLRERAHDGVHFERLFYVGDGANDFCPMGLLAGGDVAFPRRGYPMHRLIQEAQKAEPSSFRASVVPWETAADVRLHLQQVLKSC
Cardio protect – cardioprotection against H2O2-induced cell death, primary screen, uHTS, H9c2 cells, ATPLite luminescence | AID 588492, 2011 | H9c2 cardiomyocytes, H2O2 injury protection, 2 h | protection from H2O2 cell death, % at 20 µM | actives 0.63% (n = 360,000);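 active = compounds giving at least 50% protection of heart cells from peroxide-induced death in the single-dose screen, raw or plate-pattern-corrected value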;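 note: 0% = DMSO wells with peroxide and 100% = DMSO wells without peroxide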
Active calls of the source: *; · = no result shown.

SMILES	M18AAP inhibitor	ALR H2O2 inh	PfGluPho inh	PHOSPHO1 inh	Cardio protect
Oc1c(Cl)cc(Cl)cc1C=Nc1ccc2c(c1)OCCO2	13.1	-5.4	11.7	-1.4	72.0*
O=C(O)CSCC(=O)Nc1ccc(C2CCCCC2)cc1	3.7	98.4*	-28.8	11.7	-1.6
CCC(C)C(=O)Nc1nc(C)c(-c2csc(Nc3cc(OC)ccc3OC)n2)s1 (stereo unspecified)	8.1	-14.8	8.5	62.2*	-7.4
Cc1c2ccccc2c(C)c2c1ccc1ccccc12	·	-25.6	32.4	·	-21.7
CCOC(=O)c1c(/N=C/c2cc(C)ccc2O)sc2c1CCN(C)C2	1.6	97.8*	0.0	17.4	5.1
O=C(COC(=O)CSCC(=O)N1CCCCC1)Nc1ccc(Cl)cc1	-9.5	88.9*	-6.7	-10.8	2.1
Cc1nn(-c2cc(N3CCCCCC3)ccc2[N+](=O)[O-])c(=O)c2ccccc12	4.0	-7.2	-4.2	7.7	4.7
COc1ccc(N2CCN(C(=O)CSc3ncn[nH]3)CC2)cc1	·	99.1*	2.6	·	4.0
COc1cccc(NC(=O)CCN2C(=O)c3ccccc3Sc3ncccc32)c1	-1.9	0.6	5.8	15.9	2.7
Nc1c(Cl)ncnc1N/N=C/c1ccccn1	19.8	50.2	28.5	4.2	·
O=C(Nc1c(Cl)cc(Cl)cc1C(=O)NCCN1CCOCC1)c1cccc([N+](=O)[O-])c1	-0.3	99.4*	-1.3	51.8	-2.3
CCOC(=O)C1=C(O)c2ccccc2C(=O)/C1=C\c1ccc(C)cc1	6.0	·	95.7*	12.3	-14.6
CC(/C=C1\SC(=O)N(CCCC(=O)O)C1=O)=C\c1ccccc1	1.2	96.9*	-17.8	-4.6	2.8
O=C(CN1CCN(c2ccc(O)cc2)CC1)N(C1CC1)C1CCS(=O)(=O)C1 (stereo unspecified)	·	99.1*	47.9	·	0.8
CCOC(=O)Cc1cc(=O)n2[nH]c(C)c(-c3ccc(OC)cc3)c2n1	-14.1	91.3*	-12.1	14.0	7.0
CCCCNC(=O)CC1N=C2c3ccccc3N=C(SCC(=O)Nc3ccccc3OC)N2C1=O (stereo unspecified)	0.0	-3.1	-12.7	12.6	3.6
O=C1N/C(=N/O)S/C1=C\c1ccccc1-n1cccn1	2.0	93.5*	-4.9	26.5	-0.7
CCN(CC)CCC(C)OC(c1ccccc1)c1ccccc1 (stereo unspecified)	-4.6	27.1	-1.0	-2.7	-6.8
O=C(OCC(=O)N1CCOCC1)c1ccc(Br)cc1	-3.6	-2.1	-3.4	47.4	5.4
O=C1OC(c2ccccc2)=CC1=Cc1ccccc1O	·	·	5.8	·	6.8
Oc1c(Br)cc(Cl)cc1C=Nc1ccccc1Br	-9.8	28.4	10.2	0.3	72.5*
O=C(NC(Cc1nn[nH]n1)C(=O)OCc1ccccc1)OCc1ccccc1 (stereo unspecified)	·	·	-15.3	·	-0.3
O=C(Nc1ccc(O)cc1)c1cc2n(n1)C(C(F)(F)F)CC(c1ccco1)N2 (stereo unspecified)	6.7	99.2*	-18.5	16.8	5.7
CNCC(O)CN(c1ccccc1)c1ccccc1 (stereo unspecified)	-6.5	98.6*	-7.0	15.8	-3.7
O=C(NCc1cccc(OC(F)(F)F)c1)c1ccc2c(c1)S(=O)(=O)c1cc(Cl)ccc1C2=O	·	-0.8	-4.4	·	-5.7
SMILES	M18AAP inhibitor	ALR H2O2 inh	PfGluPho inh	PHOSPHO1 inh	Cardio protect
O=C(NC1CCCCC1)c1ccc2ccccc2c1O	·	·	1.4	·	-7.3
Cc1ccccc1NCC(=O)N/N=C\c1ccc2c(c1)OCO2	1.7	93.7*	-13.4	11.9	4.5
O=c1c(Cl)c(NCc2ccc(F)cc2)cnn1C12CC3CC(CC(C3)C1)C2	4.6	-0.7	-7.5	9.4	-5.1
O=C(/C=C/c1ccccc1)NC(NC(=S)Nc1cc(Cl)ccc1Cl)C(Cl)(Cl)Cl (stereo unspecified)	6.5	-7.4	5.6	4.4	-14.0
COc1ccc(Cl)cc1C(=O)CSc1nc(N)cc(N)n1	5.8	93.9*	18.5	22.0	6.9
CCOc1cc(/C=N/NC(=O)c2cccnc2)ccc1O	2.0	·	3.9	7.6	-1.2
COc1ccc(CCNC(=O)c2cc(C)oc2C)cc1	2.5	65.0	8.4	9.0	11.5
Cc1occc1C(=O)N/N=C/c1ccc2c(c1)OCO2	-3.1	-5.0	-5.5	13.9	-16.9
COc1ccc(CCC(=O)NCC(c2ccco2)N2CCc3ccccc32)cc1 (stereo unspecified)	·	86.5*	-0.4	·	0.0
N/C(=N\O)c1ccc(N2CCN(c3ncccc3C(F)(F)F)CC2)nc1	-4.0	91.2*	-5.0	38.6	-5.5
O=C(OCn1nnc2ccccc2c1=O)c1ccc(F)c(S(=O)(=O)N2CCOCC2)c1	·	·	-4.0	·	17.6
O=C(NCC1OCCCN1S(=O)(=O)c1cc(F)ccc1F)C(=O)NC1CCCC1 (stereo unspecified)	-0.3	-0.7	-4.9	23.3	-2.2
CC(/C=N/NC(=O)c1nnn(-c2nonc2N)c1CN1CCCCC1)=C\c1ccccc1	2.1	-2.7	-7.3	8.2	3.1
O=C(Nc1ccc(F)c(Cl)c1)C1Cc2c(-c3ccco3)ccnc2O1 (stereo unspecified)	·	·	·	·	0.6
COc1ccc([C@H]2CC(=O)C=C(c3cccc(C#N)c3)C2)cc1	·	-5.4	9.3	·	4.8
Oc1cc2c(cc1O)[C@@H](c1ccccc1)CNCC2	83.0*	·	68.9*	6.0	43.3
CCOC(=O)C1=C(CSc2nc(CC)c(C)cc2C#N)OC(N)=C(C#N)C1c1ccc(OC)cc1 (stereo unspecified)	12.6	·	33.2	-35.3	2.0
Cc1c(O)ccc2c(-c3ccccc3)cc(=O)oc12	0.3	-13.2	-19.1	·	83.9*
CCCC[n+]1ccn(-c2nc3c([N+](=O)[O-])cccc3n2C)c1	1.2	-4.2	1.6	4.6	7.7
COc1ccc(-c2nc(CSCC(=O)NCCCN3CCCC3=O)c(C)o2)cc1OC	-7.5	97.5*	-5.2	44.5	0.8
COc1cccc(CN(C)C(=O)CSCC(=O)Nc2cccc(C)c2)c1OC	·	91.7*	-2.3	·	-3.4
O=S1(=O)CC=C(CSC(=S)NC2CCS(=O)(=O)C2)C1 (stereo unspecified)	-6.5	98.5*	12.6	27.9	-23.0
CCc1cc(C(=O)c2ccc(OC)cc2)c(NC(=O)COCC(=O)O)s1	2.9	·	-14.7	11.4	3.6
Cc1ccc(SCC(=O)N2CCN(c3ccccn3)CC2)cc1	-2.5	1.0	11.1	11.6	-3.9
O=C(CCS(=O)(=O)c1cccs1)N1CCCC1	2.1	0.6	14.1	63.9*	9.2
SMILES	M18AAP inhibitor	ALR H2O2 inh	PfGluPho inh	PHOSPHO1 inh	Cardio protect
CC(=O)Nc1ccccc1NS(=O)(=O)c1ccc(Cl)cc1	11.3	4.0	-10.3	-2.0	2.5
CNC(=O)NNC(=O)c1csc(-c2ccc(C(F)(F)F)cc2Cl)n1	3.4	12.6	-1.1	27.3	0.9
Cc1onc(-c2ccccc2Cl)c1C(=O)NC1CCCCCC1	-7.5	·	3.5	39.4	-4.2
CC/C(C)=N/Nc1nc(-c2cc3cccc(OC)c3oc2=O)cs1	20.2	98.5*	30.5	25.4	42.5
C/C(=N\NC(=O)c1ccccc1-n1cccc1)c1ccccn1	·	·	2.9	·	69.2*
CC(=O)Nc1ccc(NCN2C(=O)C3C4CCC(C4)C3C2=O)cc1 (stereo unspecified)	-0.8	84.6*	-3.0	19.4	1.3
O=C(NCc1ccco1)c1cccc(Nc2nc3ccc(Br)cc3[nH]2)c1	2.4	28.4	17.5	39.9	-17.5
COc1ccc(-n2c(=O)c3c4c(sc3n3c(=S)[nH]nc23)COC(C(C)C)C4)cc1 (stereo unspecified)	13.9	97.3*	29.8	-49.6	1.6

Screening results deposited in PubChem BioAssay by several laboratories.
